Experimental data taken from PubChem BioAssay (Tox21).
Unmarked numbers belong to inactive results. Entries that show only a call come without a potency. Calls of active or inactive are those of the source. Unless noted, the call rests on the fitted dose curve; in most records, active means well fitted curve in the direction sought with a large enough effect in the repeat runs; inconclusive means weak or mixed curves; inactive means no such curve, though single readings can be large; an effect the other way counts as inactive or inconclusive.

What was measured:
[1] = qHTS assay to identify small molecule antagonists of the thyroid receptor (TR) signaling pathway - cell viability counter screen (AID 743064); further: nearly all actives have a fitted effect of over 50% in size
Method in brief: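 In rat pituitary GH3.TRE-Luc reporter cells co-exposed to compound and 1 nM T3 for 23.5 h, cytotoxicity was assessed with CellTiter-Fluor in the same wells, read by fluorescence.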

[2] = qHTS assay to identify small molecule antagonists of the thyroid receptor (TR) signaling pathway (AID 743065); further: nearly all actives have a fitted effect of over 55% in size
Method in brief: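 GH3.TRE-Luc rat pituitary cells carrying two TR response elements driving luciferase were plated for 4 h, given compound plus 1 nM T3 (final), and incubated 23.5 h at 37 C. ONE-Glo luminescence measured reporter inhibition; CellTiter-Fluor fluorescence tracked cytotoxicity.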

[3] = system: thyroid hormone receptor (rat, GH3 cells); assay: qHTS assay to identify small molecule agonists of the thyroid receptor (TR) signaling pathway (AID 743066; calls by dose curve)
[4] = molecular target: Estrogen receptor (Homo sapiens) (UniProt P03372); assay: qHTS assay to identify small molecule antagonists of the estrogen receptor alpha (ER-alpha) signaling pathway (AID 743069; active means well fitted curve in the direction sought with a large enough effect in the signal ratio in the repeat runs, not every such curve was filed as active; inconclusive means weak or mixed curves, or effect the other way; inactive means no such curve, though single readings can be large or run the other way; the % refers to the signal ratio)
Chain of Estrogen receptor (Homo sapiens) (P03372 whole entry, looked up): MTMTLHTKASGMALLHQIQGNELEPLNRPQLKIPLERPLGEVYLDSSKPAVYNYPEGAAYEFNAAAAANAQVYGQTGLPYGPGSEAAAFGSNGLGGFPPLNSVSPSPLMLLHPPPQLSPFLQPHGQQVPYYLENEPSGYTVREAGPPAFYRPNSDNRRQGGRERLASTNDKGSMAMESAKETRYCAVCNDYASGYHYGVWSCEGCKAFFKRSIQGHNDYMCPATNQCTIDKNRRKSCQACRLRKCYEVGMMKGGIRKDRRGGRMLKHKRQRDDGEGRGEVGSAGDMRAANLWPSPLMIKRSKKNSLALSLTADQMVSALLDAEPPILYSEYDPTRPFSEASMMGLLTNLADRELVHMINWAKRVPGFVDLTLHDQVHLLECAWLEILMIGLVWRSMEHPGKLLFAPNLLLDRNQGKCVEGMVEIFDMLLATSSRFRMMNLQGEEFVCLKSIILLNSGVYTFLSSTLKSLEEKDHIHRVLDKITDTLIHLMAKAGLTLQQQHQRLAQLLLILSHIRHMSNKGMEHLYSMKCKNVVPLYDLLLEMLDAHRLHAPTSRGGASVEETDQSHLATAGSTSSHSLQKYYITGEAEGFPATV
Method in brief: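 Estradiol-stimulated ER-alpha-UAS-bla HEK293 cells, 18 hr compound exposure at 37C. LiveBLAzer B/G substrate, 2 hr RT, fluorescence read.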

[5] = qHTS assay to identify small molecule antagonists of the estrogen receptor alpha (ER-alpha) signaling pathway - cell viability counter screen (AID 743074; calls by dose curve;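 further: HEK293 cells carrying ER-alpha-UAS-bla reporter stimulated with 17beta-estradiol; nearly all actives have a fitted effect of over 45% in size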)
[6] = molecular target: Estrogen receptor (Homo sapiens) (UniProt P03372); assay: qHTS assay to identify small molecule agonists of the estrogen receptor alpha (ER-alpha) signaling pathway (AID 743075; calls by dose curve;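 further: HEK293 GripTite cells with ER-alpha and UAS-driven beta-lactamase reporter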; further: potency means the concentration at half of the fitted maximal effect)
[7] = molecular target: Estrogen receptor (Homo sapiens) (UniProt P03372); assay: qHTS assay to identify small molecule agonists of the estrogen receptor alpha (ER-alpha) signaling pathway using the BG1 cell line (AID 743079); conditions: BG1Luc4E2 cells, ERE-luciferase agonist, 22 h; activation: at 70.3 µM (top of the series); further: nearly all actives have a fitted effect of over 20% in size; further: potency means the concentration at half of the fitted maximal effect
[8] = qHTS assay to identify small molecule antagonists of the estrogen receptor alpha (ER-alpha) signaling pathway using the BG1 cell line (AID 743080; calls by dose curve;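 further: BG1 cells stimulated with 17beta-estradiol alongside compound; nearly all actives have a fitted effect of over 25% in size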)
Method in brief: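 Endogenous full-length ER-alpha in BG1-Luc-4E2 cells drives a stably integrated 4×ERE luciferase gene; compounds were tested against 17beta-estradiol over 21.5 h, with luminescence and multiplexed viability fluorescence recorded.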

[9] = qHTS assay to identify small molecule antagonists of the estrogen receptor alpha (ER-alpha) signaling pathway using the BG1 cell line - cell viability counter screen (AID 743081);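 further: compound given together with 17beta-estradiol as the ER stimulus; nearly all actives have a fitted effect of over 45% in size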
[10] = molecular target: Aromatase (Homo sapiens) (UniProt P11511); assay: qHTS assay to identify aromatase inhibitors (AID 743083); further: nearly all actives have a fitted effect of over 55% in size
Chain of Aromatase (Homo sapiens) (P11511 whole entry, looked up): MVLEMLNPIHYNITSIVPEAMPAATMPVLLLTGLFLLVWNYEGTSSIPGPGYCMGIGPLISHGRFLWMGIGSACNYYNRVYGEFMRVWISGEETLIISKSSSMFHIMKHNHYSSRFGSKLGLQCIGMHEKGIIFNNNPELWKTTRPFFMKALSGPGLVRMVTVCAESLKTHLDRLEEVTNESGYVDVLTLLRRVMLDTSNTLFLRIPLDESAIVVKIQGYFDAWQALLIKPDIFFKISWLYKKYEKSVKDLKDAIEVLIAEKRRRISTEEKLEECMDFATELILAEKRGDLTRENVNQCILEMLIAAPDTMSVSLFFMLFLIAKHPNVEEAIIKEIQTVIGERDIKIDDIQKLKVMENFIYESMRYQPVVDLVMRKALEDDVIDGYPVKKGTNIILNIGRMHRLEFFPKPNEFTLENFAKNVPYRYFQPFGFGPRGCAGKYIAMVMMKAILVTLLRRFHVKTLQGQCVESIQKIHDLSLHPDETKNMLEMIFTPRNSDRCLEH

[11] = qHTS assay to identify aromatase inhibitors - cell viability counter screen (AID 743084);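 further: cells stimulated with testosterone during compound exposure; nearly all actives have a fitted effect of over 55% in size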
[12] = molecular target: Aryl hydrocarbon receptor (Homo sapiens) (UniProt P35869); assay: qHTS assay to identify small molecule that activate the aryl hydrocarbon receptor (AhR) signaling pathway (AID 743085);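 further: HG2L7.5c1 human HepG2 liver cells with stably integrated DRE-driven firefly reporter; nearly all actives have a fitted effect of over 15% in size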
Chain of Aryl hydrocarbon receptor (Homo sapiens) (P35869 whole entry, looked up): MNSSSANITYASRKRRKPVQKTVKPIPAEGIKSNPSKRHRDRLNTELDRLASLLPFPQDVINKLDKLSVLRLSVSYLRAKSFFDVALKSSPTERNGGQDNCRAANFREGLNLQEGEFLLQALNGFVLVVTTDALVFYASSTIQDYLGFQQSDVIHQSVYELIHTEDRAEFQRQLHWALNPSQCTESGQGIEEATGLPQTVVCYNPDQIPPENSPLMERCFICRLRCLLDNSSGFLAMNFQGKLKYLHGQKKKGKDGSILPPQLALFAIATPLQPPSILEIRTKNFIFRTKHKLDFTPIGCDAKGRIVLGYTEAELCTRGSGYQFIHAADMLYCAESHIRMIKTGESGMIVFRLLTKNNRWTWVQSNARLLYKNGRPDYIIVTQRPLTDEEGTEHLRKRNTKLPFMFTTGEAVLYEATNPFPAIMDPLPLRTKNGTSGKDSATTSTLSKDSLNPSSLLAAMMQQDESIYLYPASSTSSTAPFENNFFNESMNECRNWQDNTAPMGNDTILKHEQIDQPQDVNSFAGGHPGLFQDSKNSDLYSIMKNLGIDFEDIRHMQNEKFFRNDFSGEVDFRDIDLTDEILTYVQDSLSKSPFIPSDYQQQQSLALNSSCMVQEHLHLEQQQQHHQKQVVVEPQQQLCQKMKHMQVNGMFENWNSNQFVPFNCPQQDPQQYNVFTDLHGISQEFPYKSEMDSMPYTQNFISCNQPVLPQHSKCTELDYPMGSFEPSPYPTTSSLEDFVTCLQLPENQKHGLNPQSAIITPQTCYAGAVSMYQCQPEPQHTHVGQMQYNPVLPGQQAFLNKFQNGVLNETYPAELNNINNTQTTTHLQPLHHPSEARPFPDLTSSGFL
Method in brief: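 AhR agonist activity is inferred from enhanced light output of a DRE-controlled firefly luciferase reporter in HepG2 cells, measured with ONE-Glo following 24 h treatment at 37C.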

[13] = qHTS assay to identify small molecule that activate the aryl hydrocarbon receptor (AhR) signaling pathway - cell viability counter screen (AID 743086);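 further: HepG2 liver cells carrying the AhR DRE luciferase reporter; nearly all actives have a fitted effect of over 45% in size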
Method in brief: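 HepG2-AhR-luc (HG2L7.5c1) cells, 4000/well, were preincubated 5 h at 37C, exposed to compound in qHTS format for 24 hr at 37C, then given CellTiter-Fluor for 30 min; viability was read as fluorescence in the reporter wells.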

[14] = molecular target: Peroxisome proliferator-activated receptor gamma (Homo sapiens) (UniProt P37231); assay: qHTS assay to identify small molecule agonists of the peroxisome proliferator-activated receptor gamma (PPARg) signaling pathway (AID 743094; active means well fitted activation curve with a large enough effect in the signal ratio in the repeat runs, not every such curve was filed as active; inconclusive means weak or mixed curves, or effect the other way; inactive means no such curve, though single readings can be large or run the other way; the % refers to the signal ratio)
Chain of Peroxisome proliferator-activated receptor gamma (Homo sapiens) (P37231 whole entry, looked up): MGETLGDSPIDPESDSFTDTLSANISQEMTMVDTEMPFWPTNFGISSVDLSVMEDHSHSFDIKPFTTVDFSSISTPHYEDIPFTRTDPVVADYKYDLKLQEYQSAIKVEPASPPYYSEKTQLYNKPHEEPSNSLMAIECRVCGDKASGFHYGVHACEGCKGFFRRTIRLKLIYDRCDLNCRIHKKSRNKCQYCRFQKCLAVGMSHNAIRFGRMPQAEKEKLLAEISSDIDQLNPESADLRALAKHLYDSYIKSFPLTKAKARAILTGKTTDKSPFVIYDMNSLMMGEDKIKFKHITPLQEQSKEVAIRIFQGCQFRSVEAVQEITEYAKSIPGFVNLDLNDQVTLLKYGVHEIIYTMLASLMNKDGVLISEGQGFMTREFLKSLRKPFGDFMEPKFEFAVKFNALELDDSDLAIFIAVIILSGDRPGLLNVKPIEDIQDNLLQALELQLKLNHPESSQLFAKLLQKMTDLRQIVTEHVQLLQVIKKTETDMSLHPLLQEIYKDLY
Method in brief: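 Beta-lactamase FRET fluorescence was the read-out after a 1 h room-temperature substrate step, following 17 h compound treatment at 37C of HEK293H cells expressing a UAS-driven bla reporter responsive to PPARg.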

[15] = qHTS assay to identify small molecule phospholipidosis (PLD) inducers (AID 1259344; active means well fitted curve in the direction sought with a large enough effect; inconclusive means small, poorly fitted or top-dose-only effect, or another doubt; inactive means no such curve, though single readings can be large; an effect the other way counts as inactive or inconclusive)
Method in brief: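 HepG2 cells grown on collagen I take up LipidTOX Red while exposed to compound for 24 h; after fixation they are imaged at 20x and pit metrics are extracted.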

[16] = molecular target: Nuclear receptor subfamily 1 group I member 2 (Rattus norvegicus) (UniProt Q9R1A7); assay: Rat pregnane X receptor (rPXR) activation by small molecules, qHTS assay (AID 1346983); conditions: rPXR luciferase reporter cells, One-Glo luminescence, 24 h; max activation: hits give high values; further: nearly all actives have a fitted effect of over 20% in size
Chain of Nuclear receptor subfamily 1 group I member 2 (Rattus norvegicus) (Q9R1A7 whole entry, looked up): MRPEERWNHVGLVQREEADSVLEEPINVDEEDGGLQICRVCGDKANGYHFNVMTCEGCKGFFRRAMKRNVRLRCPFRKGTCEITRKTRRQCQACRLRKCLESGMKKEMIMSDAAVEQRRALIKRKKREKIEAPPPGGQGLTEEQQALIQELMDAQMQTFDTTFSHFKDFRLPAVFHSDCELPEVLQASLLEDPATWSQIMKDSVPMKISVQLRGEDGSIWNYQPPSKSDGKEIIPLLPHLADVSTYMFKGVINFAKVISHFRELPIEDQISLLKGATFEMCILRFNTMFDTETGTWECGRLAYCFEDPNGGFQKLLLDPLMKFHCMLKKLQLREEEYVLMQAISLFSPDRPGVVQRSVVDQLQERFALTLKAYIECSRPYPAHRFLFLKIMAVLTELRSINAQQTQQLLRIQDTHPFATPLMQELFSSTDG
Method in brief: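 Cell-based rPXR luciferase reporter assay, 2,000 cells per well, rested 5hr at 37 C before compound addition in DMSO, then 24 hr at 37 C. One-Glo reagent was added and luminescence read after 30 min at room temperature.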

[17] = molecular target: Nuclear receptor subfamily 1 group I member 2 (Homo sapiens) (UniProt O75469); assay: CYP3A4 induction through human pregnane X receptor (PXR) by small molecules, qHTS assay (AID 1346984); further: nearly all actives have a fitted effect of over 40% in size
Method in brief: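 Luminescence readout: luciferase signal after One-Glo (30 min, room temperature), following 3 h at 37C with 3uM final Luciferin-IPA P450 substrate. Cells were DPX-2 (HepG2, PXR/CYP3A4-luc co-transfected) dosed for 24 h.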

[18] = molecular target: Nuclear receptor subfamily 1 group I member 2 (Homo sapiens) (UniProt O75469); assay: Human pregnane X receptor (PXR) activation by small molecules, qHTS assay (AID 1346985); further: nearly all actives have a fitted effect of over 40% in size
Method in brief: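 DPX-2 cells (HepG2 co-transfected with a PXR response element and a CYP3A4-promoter luciferase construct) were seeded at 2,000 per well, rested 5 hr at 37C, then exposed to DMSO-dissolved compounds for 24 hr. Activation was read as luciferase luminescence.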

Structure (SMILES): O=C(O)[C@H]1/C(=C/CO)O[C@@H]2CC(=O)N21
- Potency [1]: inactive
- Potency [2]: inactive
- Potency [3]: inactive
- Potency [4]: inactive
- Potency [5]: inactive
- Potency [6]: inactive
- Potency [7]: inactive
- Potency [8]: inactive
- Potency [9]: inactive
- Potency [10]: inactive
- Potency [11]: inactive
- Potency [12]: inactive
- Potency [13]: inactive
- Potency [14]: inactive
- Potency [15]: inactive
- max activation [16]: -2.31%
- Potency [17]: inactive
- Potency [18]: inactive

Structure (SMILES): C=CCCCCCCCCC(=O)OC
- Potency [1]: inactive
- Potency [2]: inactive
- Potency [3]: inactive
- Potency [4]: inactive
- Potency [5]: inactive
- Potency [6]: inactive
- Potency [7]: inactive
- Potency [8]: inactive
- Potency [9]: inactive
- Potency [10]: inactive
- Potency [11]: inactive
- Potency [12]: inactive
- Potency [13]: inactive
- Potency [14]: inactive
- Potency [15]: inactive
- max activation [16]: -1.33%
- Potency [17]: inactive
- Potency [18]: inactive

Structure (SMILES): O=S(=O)(O)CCCS(=O)(=O)O
- Potency [1]: inactive
- Potency [2]: inactive
- Potency [3]: inactive
- Potency [4]: inactive
- Potency [5]: inactive
- Potency [6]: inactive
- Potency [7]: inactive
- Potency [8]: inactive
- Potency [9]: inactive
- Potency [10]: inactive
- Potency [11]: inactive
- Potency [12]: inactive
- Potency [13]: inactive
- Potency [14]: inactive
- Potency [15]: inactive
- max activation [16]: -2.5%
- Potency [17]: inactive
- Potency [18]: inactive

Structure (SMILES): CO/N=C(\C(=O)N[C@@H]1C(=O)N2C(C(=O)O)=CCS[C@H]12)c1csc(N)n1
- Potency [1]: inactive
- Potency [2]: inactive
- Potency [3]: inactive
- Potency [4]: inactive
- Potency [5]: inactive
- Potency [6]: inactive
- Potency [7]: inactive
- Potency [8]: inactive
- Potency [9]: inactive
- Potency [10]: inactive
- Potency [11]: inactive
- Potency [12]: inactive
- Potency [13]: inactive
- Potency [14]: inactive
- Potency [15]: inactive
- max activation [16]: -4.38%
- Potency [17]: inactive
- Potency [18]: inactive

Structure (SMILES): CC(=O)N[C@@H]1C(O[C@H]2O[C@H](C(=O)O)C(O)[C@H](O)[C@H]2O)[C@H](O)[C@@H](CO)O[C@H]1O[C@@H]1C(C(=O)O)O[C@@H](O[C@H]2[C@H](O)[C@@H](CO)OC(O)[C@@H]2NC(C)=O)[C@H](O)[C@H]1O (stereo not given in full)
- Potency [1]: inactive
- Potency [2]: inactive
- Potency [3]: inactive
- Potency [4]: inactive
- Potency [5]: inactive
- Potency [6]: inactive
- Potency [7]: inactive
- Potency [8]: inactive
- Potency [9]: inactive
- Potency [10]: inactive
- Potency [11]: inactive
- Potency [13]: inactive
- Potency [14]: inactive
- Potency [15]: inactive
- max activation [16]: -1.09%
- Potency [17]: inactive
- Potency [18]: inactive

Structure (SMILES): CC(=O)N[C@@H](C=O)[C@@H](O)[C@H](O)[C@H](O)CO
- Potency [1]: inactive
- Potency [2]: inactive
- Potency [3]: inactive
- Potency [4]: inactive
- Potency [5]: inactive
- Potency [6]: inactive
- Potency [7]: inactive
- Potency [8]: inactive
- Potency [9]: inactive
- Potency [10]: inactive
- Potency [11]: inactive
- Potency [12]: inactive
- Potency [13]: inactive
- Potency [14]: inactive
- Potency [15]: inactive
- max activation [16]: -0.914%
- Potency [17]: inactive
- Potency [18]: inactive

Structure (SMILES): NC(=O)OCC(O)COc1ccc(Cl)cc1 (stereo not given)
- Potency [1]: inactive
- Potency [2]: inactive
- Potency [3]: inactive
- Potency [4]: inactive
- Potency [5]: inactive
- Potency [6]: inactive
- Potency [7]: inactive
- Potency [8]: inactive
- Potency [9]: inactive
- Potency [10]: inactive
- Potency [11]: inactive
- Potency [12]: inactive
- Potency [13]: inactive
- Potency [14]: inactive
- Potency [15]: inactive
- max activation [16]: 0.928%
- Potency [17]: inactive
- Potency [18]: inactive

Structure (SMILES): CC(O)[C@@H]1NC(=O)[C@H](Cc2ccccc2)NC(=O)[C@H](C(C)O)NC(=O)[C@H](CCCCN)NC(=O)[C@H](Cc2c[nH]c3ccccc23)NC(=O)[C@H](Cc2ccccc2)NC(=O)[C@H](Cc2ccccc2)NC(=O)[C@H](CC(N)=O)NC(=O)[C@H](CCCCN)NC(=O)[C@@H](NC(=O)CNC(=O)[C@H](C)N)CSSC[C@@H](C(=O)O)NC(=O)[C@H](CO)NC1=O (stereo not given in full)
- Potency [1]: inactive
- Potency [2]: inactive
- Potency [3]: inactive
- Potency [4]: inactive
- Potency [5]: inactive
- Potency [6]: inactive
- Potency [7]: inactive
- Potency [8]: inactive
- Potency [9]: inactive
- Potency [10]: inactive
- Potency [11]: inactive
- Potency [12]: inactive
- Potency [13]: inactive
- Potency [14]: inactive
- Potency [15]: inactive
- max activation [16]: -3.53%
- Potency [17]: inactive
- Potency [18]: inactive

Structure (SMILES): C=CCSSSCC=C
- Potency [1]: inactive
- Potency [2]: inactive
- Potency [3]: inactive
- Potency [4]: inactive
- Potency [5]: inactive
- Potency [6]: inactive
- Potency [7]: 29.8 µM (active)
- Potency [8]: inactive
- Potency [9]: inactive
- Potency [10]: inactive
- Potency [11]: inactive
- Potency [12]: inactive
- Potency [13]: inactive
- Potency [14]: inactive
- Potency [15]: inactive
- max activation [16]: 0.11%
- Potency [17]: inactive
- Potency [18]: inactive

Structure (SMILES): CCCCCCCCCCCCOCCCN
- Potency [1]: inactive
- Potency [2]: inactive
- Potency [3]: inactive
- Potency [4]: inactive
- Potency [5]: inactive
- Potency [6]: inactive
- Potency [7]: inactive
- Potency [8]: inactive
- Potency [9]: inactive
- Potency [10]: inactive
- Potency [11]: inactive
- Potency [13]: inactive
- Potency [15]: inactive
- max activation [16]: -3.73%
- Potency [17]: inactive
- Potency [18]: inactive

Structure (SMILES): CN1c2c(nc(N)[nH]c2=O)NCC1CNc1ccc(C(=O)NC(CCC(=O)O)C(=O)O)cc1 (stereo not given)
- Potency [1]: inactive
- Potency [2]: inactive
- Potency [3]: inactive
- Potency [4]: inactive
- Potency [5]: inactive
- Potency [6]: inactive
- Potency [7]: inactive
- Potency [8]: inactive
- Potency [9]: inactive
- Potency [10]: inactive
- Potency [11]: inactive
- Potency [12]: inactive
- Potency [13]: inactive
- Potency [14]: inactive
- Potency [15]: inactive
- max activation [16]: -0.71%
- Potency [17]: inactive
- Potency [18]: inactive

Structure (SMILES): O=C(NNCS(=O)(=O)O)c1ccncc1
- Potency [1]: inactive
- Potency [2]: inactive
- Potency [3]: inactive
- Potency [4]: inactive
- Potency [5]: inactive
- Potency [6]: inactive
- Potency [7]: inactive
- Potency [8]: inactive
- Potency [9]: inactive
- Potency [10]: inactive
- Potency [11]: inactive
- Potency [13]: inactive
- Potency [14]: inactive
- Potency [15]: inactive
- max activation [16]: -0.625%
- Potency [17]: inactive
- Potency [18]: inactive

Structure (SMILES): S=C=Nc1ccc(N=C=S)cc1
- Potency [1]: inactive
- Potency [2]: inactive
- Potency [3]: inactive
- Potency [4]: inactive
- Potency [5]: inactive
- Potency [6]: 15.1 µM [inconclusive] (active)
- Potency [7]: 1.06 µM (active)
- Potency [8]: inactive
- Potency [9]: inactive
- Potency [10]: inactive
- Potency [11]: inactive
- Potency [12]: inactive
- Potency [13]: inactive
- Potency [14]: inactive
- Potency [15]: inactive
- max activation [16]: -1.24%
- Potency [17]: inactive
- Potency [18]: inactive
